We go through 27 compounds from PubChem BioAssay AID1032 (The Scripps Research Institute Molecular Screening Center, 2008).

Out of some 200,000 compounds screened, about 670 (0.34%) were called active. Cut-off read from the data, not from the text of the source: active = activation above about 22%; inactive = the rest. The list comes from a sample in which actives are over-represented; it also holds similar structures and randomly drawn compounds.

The target of this assay is Peroxisome proliferator-activated receptor gamma (Homo sapiens) (UniProt P37231). The assay can be described thus: compounds enhancing SRC-2 coactivator binding to PPARgamma – biochemical, HTS, primary screen (AID 1032).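 Note: 0% = vehicle and 100% = reference agonist.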 Particulars: PPARgamma LBD-SRC-2 recruitment, at 8 µM, active compounds read high.
Sequence of Peroxisome proliferator-activated receptor gamma (Homo sapiens) (P37231 whole entry, looked up, the tested form may be a part): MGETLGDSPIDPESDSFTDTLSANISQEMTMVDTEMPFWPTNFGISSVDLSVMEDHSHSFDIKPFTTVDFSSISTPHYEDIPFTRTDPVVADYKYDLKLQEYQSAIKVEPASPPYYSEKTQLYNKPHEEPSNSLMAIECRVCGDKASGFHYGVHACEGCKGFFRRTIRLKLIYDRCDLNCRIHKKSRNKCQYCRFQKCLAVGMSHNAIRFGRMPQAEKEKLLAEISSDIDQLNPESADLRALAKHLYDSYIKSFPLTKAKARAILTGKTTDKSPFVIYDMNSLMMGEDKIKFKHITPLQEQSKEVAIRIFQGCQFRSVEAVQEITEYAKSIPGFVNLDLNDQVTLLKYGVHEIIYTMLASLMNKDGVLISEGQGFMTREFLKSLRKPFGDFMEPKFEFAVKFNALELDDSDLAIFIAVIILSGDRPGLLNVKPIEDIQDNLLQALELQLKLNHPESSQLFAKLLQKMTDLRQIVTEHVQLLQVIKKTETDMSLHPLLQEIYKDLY
In the case of `CCCC/S(C)=N/S(=O)(=O)c1ccc(C)cc1` (configuration not stated), the activation is 4.28% (inactive).
The same measure for `Cc1n[nH]c(=S)n1/N=C/c1ccc(Br)o1`: 6.61% (inactive); for `COc1cc(SC#N)ccc1N=Cc1c(C)[nH]n(-c2ccc(C)cc2)c1=O`: 27.6% (active); for `Cc1cc(C(=O)CC#N)c(C)n1-c1c(C)n(C)n(-c2ccccc2)c1=O`: 3.36% (inactive).
Turning to `CCc1cccc(OC2OC(CO)C(O)C(O)C2NC(C)=O)c1` (configuration not stated), the activation is 9.45% (inactive).
The same measure for `O=C(Oc1ccccc1)Oc1ccc2c(c1)oc(=O)c1ccccc12`: 48.7% (active).
The same measure for `O=c1c2ccccc2c(-c2ccccc2)nn1Cc1ccccc1`: -3.47% (inactive).
The same measure for `Cc1c(CN2CCC(CO)(CCOc3ccccc3)CC2)[nH]c2ccc(Cl)cc12`: 3.77% (inactive); for `Cc1nccn1CCC1CCCCN1C(=O)CCc1nnc(-c2ccsc2)o1` (configuration not stated): -4.68% (inactive).
Regarding `CCC(CC)C(=O)Nc1ccc(S(=O)(=O)Nc2nccs2)cc1`, the activation is -6.57% (inactive).
With `O=C(c1ccc(F)cc1)N1CCC(n2nnc3ccccc32)CC1` the figure was -10.4% (inactive).
Turning to `CC1CC(C)CN(C(=O)CSc2ccsc2[N+](=O)[O-])C1` (configuration not stated), the activation is 0.24% (inactive).
With `Cc1ccccc1-c1n[nH]c(=S)n1/N=C/c1ccc(-c2ccccc2Br)o1` the figure was 40.9% (active); with `COc1ccc(C(=O)Nc2ccc3nc(N4CCCCC4)cc(C)c3c2)cc1OC`, 4.19% (inactive); with `CCOC(=O)N1CCC(NC(=O)COc2cc(=O)n(C)c3ccccc23)CC1`, -4.54% (inactive).
On to `CCOC(=O)N1CCN(c2cc(C)c([N+](=O)[O-])cc2F)CC1`, for which the activation was -3.32% (inactive).
`Cc1cc(C)nc(NC(=O)c2cccc([N+](=O)[O-])c2)c1`: the activation was -5.12% (inactive).
With `COc1cc(C2C(C(=O)c3ccc(C)o3)=C(O)C(=O)N2Cc2cccnc2)ccc1O` (configuration not stated) the figure was -1.47% (inactive); with `Cc1cccc(OC(=O)c2sc3ncn(C)c(=O)c3c2C)c1`, -5.78% (inactive).
Regarding `Cc1ccc(NC(=S)N(CCCN2CCC(C)CC2)Cc2ccco2)cc1`, the activation was -0.03% (inactive).
For `C=CCNC(=O)CSc1nc2sc(C)c(C)c2c(=O)[nH]1`, the activation is 6.77% (inactive).
With `COCCn1c(SCC(=O)Nc2ccc3c(c2)CCC3)nc2ccccc2c1=O` the figure was -3.24% (inactive); with `CC(=O)c1ccc(-n2nnnc2SCC(=O)N2CCN(C(=O)c3ccco3)CC2)cc1`, -5.53% (inactive); with `CCN(/N=C/c1ccc(N(C)C)cc1)c1nc2ccccc2[nH]1`, 23% (active).
The same measure for `Cc1nc(-c2ccccc2)sc1C(=O)/C=C/c1ccccc1`: 13.4% (inactive); for `Oc1cccc2ccc(/C=C/c3ccc(Br)s3)nc12`: -1.88% (inactive).
Turning to `CC(CC(=O)Nc1ccccc1)n1ccnc1` (configuration not stated), the activation was 8.08% (inactive).
